Test results from PubChem BioAssay AID651965 (National Center for Advancing Translational Sciences (NCATS), 2013).
Screen size: about 340,000 compounds; about 6,400 (1.9%) were called active. Where a call stands in place of a potency, no number is given. About 4% were inconclusive and are not listed. This is one part of a sample in which actives are shown more often than they occur. Calls follow the shape of the dose curve; as a rule, active = well fitted falling curve with a large enough effect; inconclusive = small, poorly fitted or top-dose-only effect; inactive = no such curve, though single readings can be large or run the other way.
Also: the source files actives as falling curves though it sought activators and does not explain the sign; nearly all actives have a fitted effect of over 65% in size.
Potency is read from the fitted curve at half-maximal effect.

The compounds below were run against ATP-dependent Clp protease proteolytic subunit (Bacillus subtilis (strain 168)) (UniProt P80244) (assay: qHTS Assay for Activators of ClpP). Settings: purified B. subtilis ClpP, FRET peptide cleavage, 20 min; series mostly up to 57.5 µM.
Chain of ATP-dependent Clp protease proteolytic subunit (Bacillus subtilis (strain 168)) (P80244 whole entry, looked up): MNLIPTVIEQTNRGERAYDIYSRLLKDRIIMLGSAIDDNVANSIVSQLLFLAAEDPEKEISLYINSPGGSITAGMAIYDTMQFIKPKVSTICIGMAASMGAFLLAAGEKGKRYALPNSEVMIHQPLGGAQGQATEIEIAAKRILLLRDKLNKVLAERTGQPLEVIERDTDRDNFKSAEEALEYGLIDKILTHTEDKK
Outline: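 Purified B. subtilis ClpP, 10 microg/mL final in Tris/HCl pH8 with KCl, BSA, glycerol and Tween-20, cleaved an Abz/nitrotyrosine-quenched decapeptide. Fluorescence (ex 320, em 430) was read at 0 and 20 min at room temperature. Delta was normalized to 5.8 microM ADEP and DMSO/no-enzyme controls.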
For `O=C1NC[C@H](CCCCN2CCN(CCc3ccccc3)C(=O)C2=O)N(CC2CCCCC2)C1=O`, the Potency was “inactive”. For `CN(Cc1ccccc1)C(=O)CCC1CCN(C(=O)c2ccco2)CC1`, the Potency was “inactive”. In the case of `C/C=C/NNC(=O)Cc1ccc(OC)cc1`, the Potency is reported as “inactive”. `CCc1ccccc1OCCSc1nc(-c2cccs2)nc2cc(=O)[nH]n12` was tested, and the Potency was “inactive”. `Cc1ccc(C)n1-c1nnc(N2CCC(C(=O)NCc3ccc(F)cc3)CC2)s1` was tested, and the Potency was “inactive”. In the case of `COc1ccc(-n2nnnc2-c2nc3ccccc3s2)cc1`, the Potency is reported as 28.2 µM (active). In the case of `COc1ccc2c(c1)C(C)=CC(C)(C)N2C(=O)Nc1ccccc1`, the Potency is reported as 28.2 µM (active). In the case of `Cc1cccc(C)c1NC(=O)C(c1ccc(C(F)(F)F)cc1)n1c(=O)c(-c2ccco2)nc2ccccc21` (stereo not given), the Potency is reported as “inactive”. In the case of `Cc1cccc(NC(=S)Nc2ccc3cn[nH]c3c2)c1`, the Potency is reported as 22.4 µM (active). With `Cc1[nH]c2ccccc2c1C(=O)c1cc([C@H](NC(=O)OC(C)(C)C)C(C)C)sc1N` the Potency was “inactive”. In the case of `Cc1ccc(OCC(=O)Nc2ccc(-c3nnc(-c4ccco4)o3)cc2)cc1`, the Potency is reported as 28.2 µM (active). `COc1ccc(N2CCN(C(c3cc4ccc(C)cc4[nH]c3=O)c3nnnn3C3CCCC3)CC2)cc1` (stereo not given) was tested, and the Potency was “inactive”. In the case of `O=C(Nc1cccc(-c2nc3ncccc3o2)c1)c1ccco1`, the Potency is reported as “inactive”. `CCCOC(=O)Cc1c(O)c2ccccc2[nH]c1=O` was tested, and the Potency was 25.1 µM (active). For `COCCNC(=O)C1(C)CCCN(Cc2cccc(F)c2)C1` (stereo not given), the Potency was “inactive”. With `O=C(Nc1cccc2ccccc12)NC1CC1` the Potency was “inactive”. `O=C(COc1ccccc1[N+](=O)[O-])N/N=C/c1ccc[nH]1` was tested, and the Potency was 31.6 µM (active). `Cn1ncc(Br)c1C(=O)NCc1cccs1` was tested, and the Potency was “inactive”. For `CC(=O)N1Cc2cc(C(=O)NCc3cccc(F)c3)nc(-c3cccc(C4=CCCCC4)c3)c2[C@H]1CCO`, the Potency was “inactive”. With `CCOc1ccc(CNC(=O)C2CCC(=O)N2C2CCCC2)cc1OC` (stereo not given) the Potency was “inactive”. For `NCCCCC(C(=O)O)N(C(=O)OCc1ccccc1)C(=O)OCc1ccccc1` (stereo not given), the Potency was “inactive”. For `COC(=O)c1ccc(Sc2ccc(F)cc2)c(N)c1`, the Potency was 28.2 µM (active). In the case of `Nc1nc(CSc2nnnn2-c2ccccc2)nc(Nc2ccccc2)n1`, the Potency is reported as “inactive”. For `Cn1c(=O)n(Cc2ccco2)c(=N)c2c3c(sc21)CCCC3`, the Potency was “inactive”. In the case of `CCC(C)(C)NC(=O)C(c1cccn1C)N(Cc1ccc(C)cc1)C(=O)Cn1nnc2ccccc21` (stereo not given), the Potency is reported as 31.6 µM (active). `COc1ccccc1C(=O)Nc1ccc(NC(=O)c2ccco2)c(C)c1` was tested, and the Potency was “inactive”. With `C=CCOc1ccc(/C=C/C(=O)OCC(=O)NCC2CCCO2)cc1` (stereo not given) the Potency was “inactive”. With `COc1ccc(OCCCCN2CCC(C)CC2)cc1` the Potency was “inactive”. For `CCN1CCN(c2ccc(/C=C/c3ccnc4ccccc34)cc2)CC1`, the Potency was “inactive”. In the case of `COCCn1c(SCC(=O)Nc2ccc(F)cc2F)nc2c(c1=O)SCC2`, the Potency is reported as “inactive”. For `COC(=O)c1ccc(OCC(=O)NC(C)(C)C)cc1`, the Potency was “inactive”. In the case of `CC1=C(C(=O)Nc2ccccc2)C(c2ccc(C)cc2)n2nc(SCc3ccccc3C)nc2N1` (stereo not given), the Potency is reported as “inactive”. `O=C(Cn1c(-c2ccccn2)nc2ccccc21)NCCN1CCOCC1` was tested, and the Potency was 28.2 µM (active). For `CCCC(=O)Nc1cc(OCC)c(NC(=O)NC2CCCCC2)cc1OCC`, the Potency was “inactive”. In the case of `O=C(CSc1nnc(-c2ccc(NS(=O)(=O)c3ccccc3)cc2)o1)NCC1CCCO1` (stereo not given), the Potency is reported as “inactive”. `CCC1OC(C2CC2)CC2=C1C(=O)OC(C)(C)O2` (stereo not given) was tested, and the Potency was “inactive”. With `Cc1cccc(C(=O)Nc2ccc3c(c2)C(=O)N(CC(C)C)C3=O)c1` the Potency was “inactive”. `Cc1c(C(=O)NCc2ccc(C#N)cc2)sc(=O)n1Cc1ccc(C(=O)N(C)C)cc1` was tested, and the Potency was “inactive”. `COCCCNC(=O)Cn1cc(C(=O)C2CC2)c2ccccc21` was tested, and the Potency was “inactive”. With `COC(=O)C[C@@H]1C=C[C@@H](NC(=O)c2cccnc2)[C@@H](CO)O1` the Potency was “inactive”. With `CS(=O)c1ccc(/C=C2\C=Cc3ccccc32)cc1` (stereo not given) the Potency was “inactive”. For `COc1cccc(C(NC(C)=O)c2nc(-c3ccccc3OC)cs2)c1` (stereo not given), the Potency was “inactive”. `CCc1nc(N2CCN(C(C)=O)CC2)c2c3c(sc2n1)CCCC3` was tested, and the Potency was “inactive”. For `CN(C)c1ccc(/C=C2\C=Cc3ccccc32)cc1Br`, the Potency was “inactive”. `Cc1ccc(C)c(C(O)c2ncc(-c3cccc4ccccc34)[nH]2)c1` (stereo not given) was tested, and the Potency was “inactive”. In the case of `COc1cccc(C2C(C(=O)Nc3ccc(C)cc3C)=C(C)Nc3c(C(=O)Nc4ccccc4)cnn32)c1` (stereo not given), the Potency is reported as “inactive”. In the case of `O=S1(=O)CC(N2CCSCC2)CN1Cc1cn(Cc2cccc(Cl)c2)nn1` (stereo not given), the Potency is reported as “inactive”. In the case of `CCCCSc1[nH]c(=O)c(C(=O)OCC)cc1C#N`, the Potency is reported as 31.6 µM (active). With `COc1ccc(-n2c(-c3ccc(Cl)cc3)n[nH]c2=S)c(OC)c1` the Potency was “inactive”. With `O=C(CSC1=Nc2ccccc2C2=NC(CC(=O)NCc3ccco3)C(=O)N12)NCc1ccco1` (stereo not given) the Potency was “inactive”. With `O=C(CCC1CCCN(C(=O)c2ccc(F)c(F)c2)C1)N1CCN(c2ccccn2)CC1` (stereo not given) the Potency was 17.8 µM (active). `CCn1c(C)cc(=O)cc1-c1ccc(Cl)cc1` was tested, and the Potency was “inactive”. For `CCOC(=O)c1cc2cc3ccccc3cc2oc1=O`, the Potency was “inactive”. For `NC(=S)NN=Cc1ccc(OC(=O)COc2cc(Cl)c(Cl)cc2Cl)cn1`, the Potency was “inactive”. In the case of `CCc1nc2c(OCc3ccc(C(F)(F)F)cc3)cccn2c1N(C)C(=O)CC(C)C`, the Potency is reported as “inactive”. With `CCCCC(O)C1=C[N+](=O)CC=C1` (stereo not given) the Potency was “inactive”. `Cc1ccc(NC(=O)CN(C)C(=O)COC(=O)c2nccnc2N)cc1` was tested, and the Potency was “inactive”. `COc1ccccc1-c1cc(NC(C)=O)c2ncc(-c3ccc(F)cc3)n2c1` was tested, and the Potency was “inactive”. With `CCOC(=O)c1cc(-c2sc(NC(=O)c3ccccc3)nc2C)n(CCO)n1` the Potency was “inactive”. `c1ccc(Cc2c(-c3ccco3)nc3c4ccccc4ccn23)cc1` was tested, and the Potency was “inactive”. `CC(C)(C)c1cc(C(=O)NCc2cccnc2)ccn1` was tested, and the Potency was “inactive”. With `Cc1nc2c(OCc3cccc(Cl)c3)cccn2c1N(C)CC1CC1` the Potency was “inactive”. With `CCOC(=O)N1CCN(CCC(=O)Nc2cc(OC)ccc2OC)CC1` the Potency was “inactive”. With `O=C(Cc1ccccc1)Nc1sc2c(c1C(=O)Nc1ccc(Br)cc1)CCC2` the Potency was “inactive”. For `CCOc1ccc(CCNC(=O)c2ccc3c(c2)sc2nc(-c4ccc(F)cc4)cn23)cc1OCC`, the Potency was 25.1 µM (active). `COCCn1c(=O)[nH]c2cc(C(=O)NCc3cccnc3)ccc2c1=O` was tested, and the Potency was 28.2 µM (active). `COc1ccc(CC(=O)Nc2ccc(C(=O)NC(C)(C)C)cc2)cc1` was tested, and the Potency was “inactive”. For `Cc1ccc(NC(=O)c2ccco2)cc1`, the Potency was “inactive”. With `NS(=O)(=O)c1ccc(NC(=O)CSc2nnc3c(n2)[nH]c2ccccc23)cc1` the Potency was “inactive”. `CC(=O)C[C@@H]1OC[C@H](CO)N1S(=O)(=O)c1ccc(C)cc1` was tested, and the Potency was “inactive”.
